The whole screen tested about 69,000 compounds, of which about 8,600 (12%) showed an effect of 50% or more. This is one part of a sample in which strong results are shown more often than they occur.
System: Plasmodium berghei
Experiment: Screen against P. berghei liver stage (PbLuc), transformed with Luciferase, at 10uM
Assay type: functional, HepG2
Conditions: tested at 10 uM

Compound | INHIBITION [%]
CCn1ncc2c1CCCC2NCc1ccc2c(c1)OCCO2 (stereo not drawn) | 1.51
Cc1ccc(C(=O)N2C[C@H]3CC[C@@H](C2)N(Cc2ccccc2)C3)cn1 | -13
CN(CCn1ccc2ccccc21)C(=O)Cc1n[nH]c(=O)[nH]1 | 5.38
CC(CNc1nccc(C(C)C)n1)Oc1cccnc1 (stereo not drawn) | 24.3
Cc1ccc(S(=O)(=O)N2C[C@@H]3C[C@@H](NC(=O)C(C)(C)C)[C@@H]3C2)cc1 | 44.9
Cc1nn(C(C)C)cc1S(=O)(=O)N(C)Cc1nonc1C | 11.8
Cc1cc2ncn(C(=O)N3CCCCC3)c2cc1C | -16
COc1ccccc1-c1noc(CNc2ccc(F)cc2OCCO)n1 | 13.7
c1cncc(C[C@@H]2CC[C@H](CN3CCCOCC3)O2)c1 | -13.1
CCNC(=O)c1ccc(NC(=O)N(C)Cc2cc(C)on2)c(C)c1 | 29.6
CCS(=O)(=O)N1CCC2(CC1)CC[C@@]1(C(=O)N(C)C)CN(C)C[C@@H]21 | -10.5
CC(=O)NCCCn1ncc2c(C)cccc21 | 35.8
CCOC(=O)c1cc(C(C)(O)CCC=C(C)C)on1 (stereo not drawn) | 37.8
Cc1cc(C(=O)N2C[C@@H]3OCCN(CCN4CCCC4)[C@@H]3C2)c(C)o1 | 32.2
CC(C)CCN(C(=O)Nc1cccc(C(=O)N(C)C)c1)C1CC1 | 84.1
Cc1cc(C)c2c(N3CCCN(C(=O)C4CCC4)CC3)ncnc2n1 | 30.9
CC(NC(=O)NC1CCN(Cc2ccncc2)CC1)c1cccc(F)c1 (stereo not drawn) | 13
Cc1cccc(CN2CCC3(CCCN(C(=O)N4CCCC4)C3)C2=O)n1 (stereo not drawn) | -29.3
c1ccc(-c2noc(CN3CCCC(Cn4cncn4)C3)n2)nc1 (stereo not drawn) | -23.8
COc1ccccc1OCCN(C)c1cc(C)nc(N)n1 | 26.3
CCOC(=O)CC(c1ccc(OC)cc1)c1c(O)n[nH]c1C (stereo not drawn) | -14.9
CCOc1ccnc(NCc2nc(C)cc(=O)[nH]2)n1 | 27.8

Compound | INHIBITION [%]
CC(=O)NC1CCN(c2cc(C3CCNCC3)ccn2)CC1 | 20.2
CCOC(=O)[C@H]1CNC[C@@H]1C(F)(F)F | 35.6
CCc1csc(C2CCCN(C(=O)c3ccc4[nH]nnc4c3)C2)n1 (stereo not drawn) | -10.1
CCc1nccn1CCC(=O)N1CCCC1c1ccc(F)cc1 (stereo not drawn) | 29.4
Cc1cc(C)n(C2CN(CC(=O)N(C)Cc3ccc(C)o3)C2)n1 | 71.9
Cc1nc(CCC(=O)NC2CCC2)cc(C2CCCNC2)n1 (stereo not drawn) | 26.8
CCc1ncncc1C(=O)NC1CCc2nc(C)cn2C1 (stereo not drawn) | -53.5
CCCc1n[nH]c(C2CN(C(=O)c3cncnc3C)CCO2)n1 (stereo not drawn) | 36.1
CC(=O)CN1CCC2(CC1)c1ccccc1[C@@H](N1CCSCC1)[C@@H]2O | 22.3
Cc1csc([C@@H]2C[C@@H]3CCN(C(=O)c4ccnnc4)C[C@H]3O2)n1 | -19
COc1ccc(CCCN2C(=O)O[C@@H]3CN(C4CCOCC4)C[C@@H]32)cc1 | 34.9
O=C(Cc1cccs1)NCC1(O)CCc2ccccc2C1 (stereo not drawn) | 37.4
Cc1cnn(C2CCCN(C(=O)Cc3ccc4c(c3)CCO4)C2)c1 (stereo not drawn) | 31.8
CC(C)c1noc(CN2CCC(c3ccnn3CCO)CC2)n1 | -24.2
Fc1cnc(N2C[C@H]3CN(Cc4cccc(F)c4)C[C@H]3C2)nc1 | 60
CC(C)(C)n1ncc2c1NC(=O)CC2c1cccs1 (stereo not drawn) | -0.87
CCn1cc(CN2CCN(Cc3cccc(OC)c3)C(=O)C2)cc1C#N | 56.3
CCCNC(=O)c1ccc(NC(=O)c2cccc(OCC)c2)cc1 | 23.5
Cc1[nH]c2c(C)ccc(C)c2c1CC(=O)NCC(O)c1cccnc1 (stereo not drawn) | 76.5
Cc1c(Cn2cc(Cl)c(N)n2)cnn1C | 17.8
CN(CCCc1ccccc1)C(=O)c1cn2c(n1)CNCC2 | 61.9
O=C(c1ccc2c(c1)COC2)N1CCCC(n2cncn2)C1 (stereo not drawn) | 0.411

Compound | INHIBITION [%]
COCCNC(=O)c1cnc(N(C)C)nc1C | 14.2
Cc1ccnn1CCC(=O)N1C[C@@H](O)[C@H](Oc2cccc(F)c2)C1 | 9.93
O=C(N[C@H]1COC[C@@H]1N1CCCC1)c1csc(-c2cccs2)n1 | 34.2
O=c1c2sccc2nc2n1CCN(Cc1ccccc1C(F)(F)F)CC2 | 92.9
COCCCN1CC2(CCCN(c3ncc(Cl)cc3F)C2)CCC1=O (stereo not drawn) | 37.7
COCCc1noc(-c2cc(Cl)c3c(c2)OCCCO3)n1 | -119
O=C(c1ccco1)N1CC[C@H]2[C@H]1CCN2S(=O)(=O)C1CC1 | 58.7
Cc1noc(C)c1CN(C)C(=O)c1ccc(O)nc1 | 25.1
CC(C)c1noc(OCC(=O)N(C)C(C)C)n1 | -13.6
Cc1cccc2c1nc1n2[C@@H](CNC(=O)Cc2ccccc2)COC1 | -33.8
CNS(=O)(=O)c1ccc(C(=O)Nc2ccc3c(c2)C(=O)NC3)cc1 | -5.26
Cc1ccc(S(=O)(=O)Nc2ccc(N3CCSCC3)c(C(=O)O)c2)s1 | 43.9
COc1ccc(C(=O)NCc2ccco2)nn1 | 9.4
Cc1cccc(CN2C(=O)CCC23CCN(c2ncc(F)cn2)CC3)n1 | -26.8
CN(C)[C@@H]1CCN(C(=O)NC2CCCC2)[C@H]1Cc1cnn(C)c1 | 21
O=C(COCc1ccccc1Cl)N1CCN(c2ncccn2)CC1 | -133
CC1(C)CN(C(=O)CC2CCC2)C[C@]1(C)O | 47.4
Cc1noc(CNC(=O)CN(C)c2nc3c(F)cccc3s2)n1 | 47
CN1CCCC1c1ccc(C(=O)N2CCc3ccccc3C2)s1 (stereo not drawn) | 66.9
COCCO[C@H]1CCN(Cc2ccsc2)[C@H]1Cc1cccnc1 | -67.6
Cn1[nH]c(C2CCC2)c(-c2ccc3c(c2)OCO3)c1=N | 64.7
COc1cc2cc3c(nc2cc1OC)OCCN(CC1CC1)C3 | -7.66

Compound | INHIBITION [%]
CS(=O)(=O)N1CCC(c2nnc3ccc(C(=O)N4CCCC4)cn23)C1 (stereo not drawn) | 40.4
CC(C)CN(CC(O)c1ccccc1)C(=O)Nc1nccs1 (stereo not drawn) | -10.9
COCCNC(=O)CN1CCC(N2CCN(C)C2=O)CC1 | 48.2
CCc1ccc(CN(C/C=C/c2ccccc2)CCOC)nc1 | 52.9
COc1ccc(C2=CCN(C(=O)CN(C)CC(N)=O)CC2)cc1 | 10.8
Fc1ccc(OCC2CCCO2)c(NCc2cn3cccnc3n2)c1 (stereo not drawn) | 59.3
CSCCC(=O)N1C[C@H](Nc2ccnc(C)n2)[C@@H](C(C)C)C1 | -15.5
CCc1nc2n(n1)CC(NCc1nc(C)c(C)o1)CC2 (stereo not drawn) | 46.6
Cc1nc2c(s1)C(N(C)C(=O)NCCCC(C)(C)CO)CCC2 (stereo not drawn) | 3.67
O=C1CNc2ncnc(Nc3cccc(Cn4cccn4)c3)c2N1 | 46.1
CCc1nc2c(N3CCCC(c4nccn4CCOC)C3)ncnc2o1 (stereo not drawn) | 29.1
Cc1ccn(-c2cccc(C(=O)N3CCCC(n4ccnc4C)C3)c2)n1 (stereo not drawn) | 44.8
CC1N(C)C(=O)COC12CCN(Cc1ccsc1)CC2 (stereo not drawn) | 63
CCn1nccc1CNC(=O)CCC1CCCC1 | 13
O=C(NCc1ccc(Cl)s1)c1ccc(N2CCOC2=O)cc1 | 72.2
CCn1nc(C)c2ncnc(N3CCCC(C)C3)c21 (stereo not drawn) | 26.9
COc1cccc(CN2CCC(CO)(Cc3ccc(Cl)cc3)CC2)c1O | 85.4
CN(C)CCN(Cc1ccc(Cl)cc1)C(=O)c1cnccn1 | 68.3
Cc1cc(CN(C)C(=O)NCc2ccccn2)no1 | -22.8
CCOCC1CCN(C(=O)Nc2ccc(-c3csnn3)cc2)C1 (stereo not drawn) | 60
CC1CCC(NC(=O)c2nn(C)cc2I)CC1 (stereo not drawn) | -32.5
Cc1cccc(CN2C[C@@H]3[C@@H](C(=O)NCC(C)C)CCS(=O)(=O)[C@@H]3C2)c1 | -41.9

Compound | INHIBITION [%]
CCC(=O)Nc1nnc2n(Cc3cccc(OC)c3)[nH]c(C)c1-2 | -31
CC(C)c1nc2n(n1)CC(NCC(=O)NCCC1=CCCCC1)CC2 (stereo not drawn) | 51.1
CN1CCOC(CN(C(=O)COc2ccccc2)c2nccs2)C1 (stereo not drawn) | -2.53
CN(C)C(=O)CN1CCc2ncnc(C3CC3)c2CC1 | 48.4
N#Cc1cccc(N2CCCC3(CNCCO3)C2)n1 (stereo not drawn) | 51.2
CN(C)C(=O)COc1ccccc1CN1CCOC2(CCCC2)C1 | 7.58
O=C(N1CCC(Oc2ccncc2)C1)C1(c2cccc(F)c2)CC1 (stereo not drawn) | 25.1
CCS(=O)(=O)N1CCC2(CN(C(=O)c3cn(C)cn3)C2)C1 | -28.2
Cc1[nH]ncc1C(=O)N1CCCC(c2ccn[nH]2)C1 (stereo not drawn) | 23.5
O=C(NC[C@H]1OC[C@@H]2CCN(Cc3ccco3)C[C@@H]21)c1ccnnc1 | 6.72
N#Cc1cc2c(=O)n(CC(O)Cc3ccccc3)ccc2[nH]c1=O (stereo not drawn) | 25.9
CCc1noc(C2CCCCN2C(=O)c2ccn(C3CCCC3)n2)n1 (stereo not drawn) | 6.32
CN(C(=O)c1ccncc1)c1nnc(C2CCOC2)s1 (stereo not drawn) | 1.25
O=C(O)CCn1ccc(=O)c2ccccc21 | 35.1
Cc1csc(N2CCCN(C(=O)c3csc(C)n3)CC2)n1 | 37.9
O=c1[nH]c(CCN2CCCC2Cn2cccn2)nc2ccccc12 (stereo not drawn) | 14.4
CCO[C@H]1CCN(S(=O)(=O)c2cn(C)cn2)[C@H]1Cc1ccccc1 | -55.5
CN1CC(C(=O)NC2(c3ccc(Cl)cc3)CCOCC2)CC1=O (stereo not drawn) | 8.31
Cc1cccc(NS(=O)(=O)c2cnn(C)c2)c1C#N | 18.9
CC(C)CCC(=O)NC(C#N)CC(C)C (stereo not drawn) | 9.91

Reference: ChEMBL document CHEMBL4513216, “Probing the Open Global Health Chemical Diversity Library for Multistage-Active Starting Points for Next-Generation Antimalarials” (ACS Infect Dis, 2020)
